Test results: PubChem BioAssay (Tox21)
Records with an inconclusive call do not appear. Where a call stands in place of a potency, no number is given. The source made the active and inactive calls. The call rests on the fitted dose curve; in most records, active means well fitted cell-killing curve with a large enough effect in the repeat runs; inconclusive means weak or mixed curves, or effect the other way; inactive means flat fitted curve, though single readings scatter.

Test: cAMP Responsive Elements (CRE) small molecule agonists, cell-based qHTS assay: qHTS cell viability counter screen (AID 2060914);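 further: viability read after 3 h of compound exposure; nearly all actives have a fitted effect of over 50% in size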
Conditions: CRE-bla HEK293T viability, CellTiter-Glo luminescence, 5 h; series mostly up to 92.4 µM
Source text: National Center for Advancing Translational Sciences [NCATS]
Division of Preclinical Innovation [DPI]
U.S. Environmental Protection Agency [EPA]
National Institutes of Environmental Health Sciences [NIEHS]
National Toxicology Program [NTP]
U.S. Food and Drug Administration [FDA]
CREB (cyclic-AMP Responsive Element Binding Protein) is a cellular transcription factor. It binds to certain DNA sequences called cAMP Responsive Elements (CRE) and regulates the transcription of the genes. […] This cell line can be used to find agonists/antagonists of the cyclic AMP signaling pathway. The activation of the report gene under culture conditions can be detected by fluorescence intensity. This cell line has been used to screen the Tox21 10K compound library to identify agonists that induce oxidative stress. The cytotoxicity of the Tox21 compound library against the CRE-bla cell line was tested in parallel by measuring the cell viability using CellTiter-Glo assay (Promega, Madison, WI) in the same wells.
Tox21 Assay Protocol Summary:
CRE-bla Hek 293T cells were suspended in assay medium (DMEM containing 10% dialyzed FBS, 0.1 mM NEAA, 1 mM sodium pyruvate and 25 mM HEPES) and dispensed at 2,000 cells/5 uL /well into 1536-well black wall/clear bottom plates using a Multidrop Combi (ThermoFisher Scientific, Waltham, MA) dispenser. After the assay plates were incubated at 37 C/5% CO2 for 18 hrs, 23 nL of compounds dissolved in DMSO, positive controls or DMSO only was transferred to the assay plate by a pintool workstation (Kalypsys, San Diego, CA). After the plates were incubated at 37 C/5% CO2 for 3 hrs, 1 uL of LiveBLAzer B/G FRET substrate (Invitrogen, Carlsbad, CA) was added to each well using Bioraptr Flying Reagent Dispenser (FRD, Aurora Discovery, San Diego, CA). The plates were incubated at room temperature for 2 h, then fluorescence intensities were measured using an Envision plate reader (PerkinElmer, Shelton, CT) at Excitation 405nm, Emission 460nm and 530nm. The % activity was determined from the ratio of 460nm/530nm. For cell viability readout that measures cytotoxicity, 4 uL /well of CellTiter-Glo reagent was added into the assay plates using Bioraptr FRD. After 30 min incubation at room temperature, the luminescence intensity in the assay plates was measured using a ViewLux (PerkinElmer, Shelton, CT) plate reader.

SMILES	Potency	activity change, negative = cytotoxicity
O=C(O)Cc1cn(-c2ccccc2)nc1-c1ccc(Cl)cc1	inactive	–
CCc1cccc2c(CCO)c[nH]c12	inactive	–
Cc1nc2ccc(Cl)cc2[nH]1	inactive	–
CC#N	inactive	–
Nc1cc(Cl)cc(S(=O)(=O)O)c1O	inactive	–
CN(C)Cc1cc(CN(C)C)c(O)c(CN(C)C)c1	inactive	–
C=CCCCCCCCCOC(C)=O	inactive	–
CCC(C)(C)c1cc(O)c(C(C)(C)CC)cc1O	inactive	–
O=S(=O)(O)CCO	inactive	–
CN(C)CCCN	inactive	–
CCNC(=O)/C=C/c1cccc(Br)c1	inactive	–
CCC(C)OC(=O)c1ccc(O)cc1 (stereo not given)	inactive	–
CCCCCC(=O)OCCc1ccccc1	inactive	–
O=[N+]([O-])c1ccc2c(c1)Cc1ccccc1-2	inactive	–
Oc1cc(Cl)cc(Cl)c1Cl	inactive	–
N=C(N)c1ccc(OCCCCCOc2ccc(C(=N)N)cc2)cc1	inactive	–
Cc1ncc([C@@H](CCCCCCc2ccc3c(n2)NCCC3)CC(=O)O)cn1	inactive	–
O=[N+]([O-])c1cc(C(F)(F)F)ccc1Cl	inactive	–
C[N+]1(C)CCCC(OC(=O)C(O)(c2ccccc2)c2ccccc2)C1 (stereo not given)	inactive	–
OC1CCCCC1c1ccccc1 (stereo not given)	inactive	–

SMILES	Potency	activity change, negative = cytotoxicity
CN(C)CCC(c1ccccc1)c1ccccn1 (stereo not given)	inactive	–
C[C@@H]1CC[C@H]2C(C)(C)[C@H]3C[C@@]12CC[C@@]3(C)O	inactive	–
CC(=O)Nc1ccc(N)cc1	inactive	–
C[C@H](CCC(=O)O)[C@H]1CC[C@H]2[C@@H]3C(=O)C[C@@H]4CC(=O)CC[C@]4(C)[C@H]3CC(=O)[C@]12C	inactive	–
CCC(CC)(CC(=O)Nc1cccc(/C=C/c2nc(C3CCC3)cs2)c1)C(=O)O	inactive	–
CCC(C)N (stereo not given)	inactive	–
CO[Si](CCCNc1ccccc1)(OC)OC	inactive	–
CCc1c2c(nc3ccc(OC(=O)N4CCC(N5CCCCC5)CC4)cc13)-c1cc3c(c(=O)n1C2)COC(=O)[C@]3(O)CC	inactive	–
c1cc(N(CC2CO2)CC2CO2)ccc1OCC1CO1 (stereo not given)	inactive	–
CCCCN(CCCC)CCCC	inactive	–
Cc1c(C(=O)NCCO)[n+](=O)c2ccccc2n1[O-]	inactive	–
Cc1cc(NC(=O)C2=C(O)c3ccccc3S(=O)(=O)N2C)no1	inactive	–
Oc1ccc2c(c1)OCO2	inactive	–
CCC(C)c1ccccc1 (stereo not given)	inactive	–
Nc1ccc2cc(S(=O)(=O)O)cc(O)c2c1N=Nc1ccccc1C(F)(F)F	inactive	–
C/C=C/C(=O)CC	–	7.79% [at 18.9 µM] (inactive)
Nc1c(NC/C=C\COc2cc(CN3CCCCC3)ccn2)c(=O)c1=O	–	0.246% [at 18.9 µM] (inactive)
c1ccc(B(c2ccccc2)c2ccccc2)cc1	inactive	–
CC(=O)OCCC(C)C	inactive	–
Cc1cnccn1	inactive	–
